From PubChem BioAssay AID485297 (National Center for Advancing Translational Sciences (NCATS), 2010)
Among all 320,000 compounds or so, about 9,100 (2.8%) were called active. About 3% were inconclusive and are not listed. What follows is part of a selection rich in actives, with near analogues and random picks from the rest. Unmarked numbers belong to inactive results. Calls come from the whole dose curve; as a rule, active = well fitted activation curve with a large enough effect; inconclusive = small, poorly fitted or top-dose-only effect; inactive = no such curve, though single readings can be large or run the other way.

Assay: qHTS Assay for Rab9 Promoter Activators; note: nearly all actives have a fitted effect of over 60% in size; for activation, negative = inhibition: % of control where 0% means no effect
Details: Huh7 Rab9 promoter-luciferase reporter, luminescence, 24 h; series mostly up to 9.22 µM; activation, negative = inhibition: at the top concentration
Outline: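 Cell-based reporter: Huh7 stable for Rab9 promoter-driven luciferase, plated in reduced-serum medium with 10% FBS at 1500 cells/well, compound-treated 24 h at 37 °C, luminescence read after 10 min reagent.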
Potency is the fitted concentration of half-maximal effect.

Row | Compound | activation, negative = inhibition | Potency
1 | CCO/N=C(/C)c1c(O)cc(-c2ccccc2)n(-c2ccccc2)c1=O | -1.37% | 
2 | CC(=NCc1ccco1)c1c(C(F)(F)F)[nH]n(-c2nc3ccccc3s2)c1=O |  | 2000 nM (active)
3 | O=C(Nc1cccc(NC(=O)c2ccccc2[N+](=O)[O-])c1)c1ccccc1Cl | 3.77% | 
4 | CCn1c(SCC(=O)Nc2ccc3c(c2)OCCO3)nnc1C(C)C | 0.546% | 
5 | O=C(/C=C/c1cccc([N+](=O)[O-])c1)OCC(=O)N1CCOCC1 | -2.78% | 
6 | Cc1cc(Cl)ccc1OCc1nc(-c2ccncc2)no1 |  | 2820 nM (active)
7 | CCC(=O)Nc1ccc(C(=O)NNC(=O)c2ccc(Cl)cc2)cc1 | -2.77% | 
8 | CCn1ccnc1CN(C)C(=O)c1ccc2nc(Cc3ccc(OC)cc3)oc2c1 | 0.954% | 
9 | COc1ccc(-c2cn3ccsc3n2)cc1 |  | 708 nM (active)
10 | c1ccc(-n2ncc3c(N4CCCC4)ncnc32)cc1 |  | 501 nM (active)
11 | COc1cccc(C(=O)Nc2ccc(N3CCCC3)cc2)c1 |  | 1120 nM (active)
12 | CC1CCCC(NC(=O)c2cc(S(=O)(=O)N3CCCCC3)ccc2Cl)C1C (stereo not drawn) | -10.7% | 
13 | CC(C)(Oc1ccc(Cl)cc1)C(=O)OCC(=O)NCCc1ccc(S(N)(=O)=O)cc1 | -3.15% | 
14 | COc1ccccc1C(=O)NC(CCSC)C(=O)N1CCN(C(C)=O)CC1 (stereo not drawn) | -1.78% | 
15 | NC(=O)CSc1nnc(NC(=O)c2ccc(Br)o2)s1 | 15.8% | 
16 | COc1ccc(C)cc1N(C(=O)Cn1nnc(-c2ccc(C)o2)n1)C(C(=O)NC1CCCC1)c1ccncc1 (stereo not drawn) | -0.715% | 
17 | COC(=O)[C@@H]1CCCN1C(=O)c1cc(COc2cccc3cccnc23)on1 | 1.02% | 
18 | COc1ccccc1OCC(=O)Nc1c2c(nn1-c1ccc(F)cc1)CS(=O)(=O)C2 | 4.13% | 
19 | O=C(Nc1ccc(Cl)cc1)c1cccc(OC(=S)N2CCOCC2)c1 | -16.8% | 
20 | COc1cccc(/C=C/C(=O)OCC(=O)N2CCN(c3ccccc3)CC2)c1 | -8.64% | 
21 | COCCNc1nc2nonc2nc1N1CCCC1c1nccs1 (stereo not drawn) | -11.2% | 
22 | Cc1c(C(=O)NNC(=O)c2ccncc2)oc2ccccc12 | 0.45% | 
23 | O=C(c1cc(COc2ccc(F)c(F)c2)on1)N1CCOCC1 | 23.1% | 
24 | Fc1ccc(COc2cccc(-c3n[nH]c(=S)o3)c2)cc1 | 1.15% | 
25 | COC(=O)c1cc(-c2cccs2)nc2ccccc12 | -3.27% [at 1.84 µM] | 
26 | Cc1cc(C)n2nc(C(=O)OCC(=O)N(C)CC(=O)Nc3ccc(F)cc3)nc2n1 | -4.64% | 
27 | CCN(C(=O)COC(=O)CCOc1cccc(C)c1)c1c(N)n(Cc2ccccc2)c(=O)[nH]c1=O | -6.63% | 

Row | Compound | activation, negative = inhibition | Potency
28 | Brc1ccc(-c2noc(-c3ccccc3)n2)o1 |  | 1260 nM (active)
29 | Cc1ccc(-n2c(SCC(=O)N3CCC(C(=O)O)CC3)nc3ccccc3c2=O)cc1C |  | 2820 nM (active)
30 | CC[C@H](C)C(=O)N[C@H]1CCCN1C(=O)/C=C/c1ccccc1 | -2.26% | 
31 | O=C(Nc1ccc(Br)cn1)C1CCN(S(=O)(=O)c2cccs2)CC1 | -29.7% | 
32 | Cc1ccccc1CC1(CO)CCCN(C(=O)c2cc(-c3ccccc3)no2)C1 (stereo not drawn) | -4.08% | 
33 | Cc1ccc(Cn2ccc(NC(=O)C3C4CCC(C4)C3C(=O)O)n2)cc1 (stereo not drawn) | -0.0059% | 
34 | COc1ccc(/C=C/c2noc(-c3ccccc3OC(C)=O)n2)cc1 |  | 2240 nM (active)
35 | COc1ccc(CN2CCN(C(=O)c3cc(C4CC4)nn3-c3ccccc3)CC2)cc1F | 15.7% | 
36 | Cc1ccc(OCCCC(=O)Nc2ccc3c(c2)OCCO3)cc1 | -3.01% | 
37 | NC(=O)c1ccsc1NC(=O)COC(=O)COc1ccc(C=O)cc1 | 2.6% | 
38 | COC(=O)c1cc2c(N)c(C(=O)c3ccc(Cl)cc3)sc2nc1C(OC)OC | -6.44% | 
39 | COC(=O)C1=CN(c2ccc(F)c(F)c2)C=C(C(=O)OC)C1c1ccc([N+](=O)[O-])cc1 | -1.11% | 
40 | Cc1cc(C(F)(F)F)nc(SCC(=O)Nc2nccs2)n1 | 2.24% | 
41 | CC(C)N(Cc1nc(-c2ccc3c(c2)OCO3)no1)CC1CCC(=O)N1 (stereo not drawn) | -1.11% | 
42 | CCc1ccc(Nc2nnc(SCC(=O)c3ccc4c(c3)NC(=O)CO4)s2)cc1 | -30.9% | 
43 | Cc1ccc(C(=O)OCC(=O)Nc2ccc(Cl)cn2)cc1S(=O)(=O)N1CCOCC1 | -2.58% | 
44 | Cc1ccc(C)c(NC(=O)CN(C)C(=O)c2ccc3ncsc3c2)c1 | 1.46% | 
45 | CCN(CC(=O)Nc1ccc(NC(C)=O)cc1)C(=O)CSC(=S)N1CCCC1 | -2.35% | 
46 | N#Cc1cccc(NC(=O)C2CCCN(C(=O)c3ccc(Cl)cc3)C2)c1 (stereo not drawn) | 2.15% | 
47 | Cn1c(=O)c(C(=O)Nc2ncccn2)c(O)c2ccccc21 |  | 3160 nM (active)
48 | CCN(CC)S(=O)(=O)c1ccc(N2CCOCC2)c(NC(=O)C(C)Oc2ccc(F)cc2)c1 (stereo not drawn) | -5.04% | 
49 | CCOC(=O)CC1(NC(=O)c2cc(COc3cncc(Cl)c3)on2)CCCCC1 | -9.36% | 
50 | COc1ccccc1CNC(=O)COC(=O)CNS(=O)(=O)c1ccc(NC(C)=O)cc1 | -1.72% | 
51 | COc1ccc(CCNC(=O)COc2ccc3c(c2)OCO3)cc1 | 0.182% | 
52 | CCOC(=O)c1ccc(NC(=O)Cc2cccs2)cc1 |  | 4470 nM (active)
53 | COc1ccc(CCNC(=O)COC(=O)Cc2cccc(F)c2)cc1 | -4.5% | 
